Among the data in PubChem BioAssay AID763 (NMMLSC, 2007) are inhibition values, retold here.

Values without a mark were called inactive. Activity calls are given as the source filed them. The rule behind the calls is not given here.

What is called inhibition is the drop in the measured response relative to a control, in per cent.

The assay deals with fMet-Leu-Phe receptor (Homo sapiens) (UniProt P21462). Put plainly: human FPR1 ligand displacement single-point test – cell-based, single concentration, selectivity assay for FPRL1 ligand SAR project, SAR follow-up (AID 763). To be noted: FPR1-expressing cells, fluorescent ligand binding inhibition, hits give high values; at 5.4 µM unless noted.
Chain of fMet-Leu-Phe receptor (Homo sapiens) (P21462 whole entry, looked up): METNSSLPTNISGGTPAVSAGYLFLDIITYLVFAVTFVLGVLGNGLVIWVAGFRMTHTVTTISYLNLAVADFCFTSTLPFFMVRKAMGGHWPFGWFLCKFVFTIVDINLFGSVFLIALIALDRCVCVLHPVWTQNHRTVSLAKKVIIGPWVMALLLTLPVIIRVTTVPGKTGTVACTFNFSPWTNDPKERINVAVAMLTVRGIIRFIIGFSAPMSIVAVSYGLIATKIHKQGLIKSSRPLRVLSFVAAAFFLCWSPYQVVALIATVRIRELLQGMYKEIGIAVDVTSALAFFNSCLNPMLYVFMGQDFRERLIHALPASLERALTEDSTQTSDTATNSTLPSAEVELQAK
As to `FC(F)(F)c1cc(-c2ccccc2)nc(N2CCN(c3cccc(Cl)c3)CC2)n1`, the inhibition is -2.5% [at 5.3 µM]. The result for `COc1ccccc1-c1cc(C(F)(F)F)nc(N2CCN(c3ccccc3)CC2)n1` reads -10.8%; that for `Brc1ccc2nc(N3CCN(c4ccccc4)CC3)nc(-c3ccccc3)c2c1`, 0.6% [at 5 µM]; that for `FC(F)(F)c1cc(-c2ccco2)nc(N2CCN(C(c3ccccc3)c3ccccc3)CC2)n1`, 0.5% [at 4.8 µM].

As to `Clc1cccc(-c2nc(N3CCN(C4CCCCC4)CC3)nc3c2COc2ccccc2-3)c1`, the inhibition is -4.5% [at 4.8 µM]. Turning to `COc1ccc(-c2cn3cccnc3n2)cc1NC(=O)COc1ccc(Cl)cc1`, the inhibition is -3.3%.

For the molecule `COc1cccc(C(=O)Nc2cc(-c3cn4cccnc4n3)ccc2OC)c1`, the inhibition is 1% [at 5.9 µM]. Take `FC(F)(F)c1nc(N2CCN(Cc3ccccc3)CC2)nc2c1CCCCC2`: the inhibition is 0.9% [at 5.7 µM]. Next, `Cc1ccc(-c2cc(C(F)F)nc(N3CCN(c4cccc(Cl)c4)CC3)n2)cc1`: 2.7%.

For `COc1ccc(-c2cn3cccnc3n2)cc1NC(=O)C(C)Oc1ccccc1` (stereo not drawn), the inhibition was 3.7% [at 5.7 µM].

In the case of `Cc1ccc2nc(N3CCN(c4ccccc4Cl)CC3)nc(-c3ccccc3)c2c1`, the inhibition is -6%.

On to `COc1ccccc1-c1cc(C(F)(F)F)nc(N2CCN(c3ccccc3OC)CC2)n1`, for which the inhibition is -2.2% [at 5 µM].

Take `CC(C)(C)OC(=O)N1CCN(c2nc(-c3ccccc3)c3cc(Br)ccc3n2)CC1`: the inhibition was 3.5% [at 4.7 µM]. Next, `COc1ccc(-c2cn3cccnc3n2)cc1NC(=O)c1cccc(Cl)c1`: 3.4% [at 5.9 µM]. `COc1cccc(-c2cc(C(F)(F)F)nc(N3CCN(c4ccccc4OC)CC3)n2)c1`: the inhibition was -2.3% [at 5 µM].

`CC(=O)N1CCN(c2nc(-c3ccccc3)c3ccccc3n2)CC1`: the inhibition was 2.3% [at 6.7 µM]. Next, `COc1ccc(-c2cn3cccnc3n2)cc1NC(=O)c1ccccc1Cl`: -3.1% [at 5.9 µM]; `COc1ccc(C2CC(=O)c3cnc(N4CCN(Cc5ccc6c(c5)OCO6)CC4)nc3C2)c(OC)c1` (stereo not drawn): -4.7% [at 4.4 µM]; `CCC(=O)Nc1cccc(-c2nc3ncccn3c2C)c1`: 5.6% [at 7.9 µM]. Next, `COc1ccc(-c2cc(C(F)(F)F)nc(N3CCN(c4ccccc4)CC3)n2)cc1OC`: 54.8% [at 5 µM] (active); `COc1ccc(-c2cn3cccnc3n2)cc1NC(=O)c1cccc(OC)c1OC`: -0.2% [at 5.5 µM]; `O=C(O)CC1(CC(=O)N2CCN(c3nc(-c4ccccc4Cl)c4cc(Br)ccc4n3)CC2)CCCC1`: -1.2% [at 3.9 µM]. The result for `Cc1ccc2nc(N3CCN(C(=O)CCCC(=O)O)CC3)nc(-c3ccccc3)c2c1` reads -4.8% [at 5.3 µM]; that for `COc1ccc(-c2cn3cccnc3n2)cc1NC(=O)COc1ccccc1`, 5.8% [at 5.9 µM]; that for `Cc1ccc2nc(N3CCN(C(=O)CC4(CC(=O)O)CCCC4)CC3)nc(-c3ccccc3)c2c1`, 0.5% [at 4.7 µM]. With `COc1ccc(C2CC(=O)c3cnc(N4CCN(Cc5ccc6c(c5)OCO6)CC4)nc3C2)cc1` (stereo not drawn), the inhibition is 0.4% [at 4.7 µM]. For `Fc1ccc(-c2cc(C(F)(F)F)nc(N3CCN(C(c4ccccc4)c4ccccc4)CC3)n2)cc1`, the inhibition was 1.3% [at 4.5 µM]. In the case of `CCOC(=O)N1CCN(c2nc(-c3cccc(OC)c3)cc(C(F)(F)F)n2)CC1`, the inhibition is -33.9%.

Regarding `COc1ccc(-c2cn3cccnc3n2)cc1NC(=O)CCc1ccccc1`, the inhibition is 6.4% [at 6 µM]. For the molecule `COc1cccc(-c2cc(C(F)(F)F)nc(N3CCN(Cc4ccccc4)CC3)n2)c1`, the inhibition was -16.6% [at 5.2 µM].

Consider `COc1ccc(-c2cc(-c3ccc(F)cc3)nc(N3CCN(C)CC3)n2)cc1`, for which the inhibition is -4.8% [at 5.9 µM]. The result for `FC(F)(F)c1cc(-c2ccccc2)nc(N2CCN(C(c3ccccc3)c3ccccc3)CC2)n1` reads -4.1% [at 4.7 µM]; that for `COc1cccc(-c2cc(C(F)(F)F)nc(N3CCN(C(c4ccccc4)c4ccccc4)CC3)n2)c1`, 2.6% [at 4.4 µM].
